Reference: PubChem BioAssay (NCI)
The panel holds about 83,000 compounds, 20% with a hit somewhere; the sample as a whole holds those more often.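 Method: cells in 96-well plates; compound added at one concentration; 48 h incubation; percent growth measured; values under 10 scored active.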 Unmarked numbers belong to inactive results. Active and inactive are the calls of the source.

tested on: MCF7 breast; assay: NCI-60 one-dose screen, 48 h (100 = growth as untreated, 0 = no growth, -100 = all killed); details: 10 µM unless noted
Protocol: Growth inhibition of the MCF7 human tumor cell line is measured as a screen for anti-cancer activity. Cells are grown in 96 well plates and exposed to the test compound for 48 hours. Compounds are tested at a single concentration, which is 10^-5 M for most compounds. The reported endpoint is percent growth (GI% or GIPRCNT), where numbers from 0 - 100% represent growth inhibition, and numbers from -100% - 0 represent cell death. For example, a value of 40 represents 60% growth inhibition. A value of 0 means no net growth occurred over the course of the experiment. A value of -40 indicates 40% of cells at the beginning of the experiment died by the end of the experiment. A value of -100 means all cells are dead at the end of the experiment.
NCI-60 Human Tumor Cell Lines Screen was performed using the standard one-dose NCI protocol, which is described in more detail at https://dtp.cancer.gov/discovery_development/nci-60/default.htm.
Compounds with GIPRCNT values below 10 were considered active. Activity score was based on GIPRCNT using the following formula: […]
Score is 0 for GIPRCNT values of 100 or above, 50 for GIPRCNT values of 0, and 100 for GIPRCNT values of -100.

In order of falling growth:
1. OC(COc1cccc2ccccc12)CN1CCN(c2ccccc2Cl)CC1 (stereo not given)  105%
2. CCC([N+](=O)[O-])S(=O)(=O)c1ccc(C)cc1 (stereo not given)  101%
3. Cc1nc2c3c(-c4ccccc4)c(-c4ccccc4)oc3ncn2n1  101%
4. CC(O)CN(CC(C)O)c1ccc2c(c1)Cc1cc([N+](=O)[O-])ccc1-2 (stereo not given)  99.2%
5. Cc1nn(-c2ccc(F)cc2)c2ncnc(Oc3ccc(NC(=O)Nc4ccc(Cl)c(C(F)(F)F)c4)cc3)c12  96.2%
6. COc1ccc(/C=C/C(=O)c2cc(O)ccc2O)cc1  94%
7. Fc1ccc(CNc2cccc3[nH]c(C(F)(F)F)nc23)cc1  92.4%
8. Cc1ccc(/C=C2\SC(=S)N(CC(=O)NCCCN3CCOCC3)C2=O)cc1  91.5%
9. O=C(N=Nc1c(O)[nH]c2ccccc12)c1cc(-c2ccccc2)on1  87.9%
10. COc1ccc(-c2cc(NC(=O)Nc3ccc4ncsc4c3)no2)cc1  84.6%
11. CC(=O)OC[C@H]1O[C@H](OC(C)=O)[C@H](NC(=O)/C=C/CCl)[C@@H](OC(C)=O)[C@@H]1OC(C)=O  79.3%
12. Cc1oc(-c2ccc(Cl)cc2Cl)cc1C(=O)Nc1nccs1  60.8%
13. O=Nc1c(O)c(Cl)cc2ccccc12  49.6%
14. COc1ccc(CN2c3ccccc3Oc3ccccc32)cc1F  42.7%
15. COc1cc2nc(N3CCCC3)nc(NCCc3ccccc3)c2cc1OC  35.4%
16. Clc1ccc2c(NCCCCNc3nc(N4CCOCC4)nc4ccccc34)ccnc2c1  33.3%
17. C=CC(=O)Nc1cccc(Nc2nc(SC)nc(-c3cccc([N+](=O)[O-])c3)c2C#N)c1  28.5%
18. O=C(/C=C/c1cccc(Cl)c1)c1ccc(O)c(CN2CCN(c3cc4c(cc3F)c(=O)c(C(=O)O)cn4C3CC3)CC2)c1  28.3%
19. Cc1cc2c3ccccc3ccc2[n+]2ccccc12  27.2%
20. CCCCCCN(CCCCCC)CCC(O)c1ccc2ccccc2c1 (stereo not given)  26.6%
21. CCCn1c(=O)[nH]c(N)c([C@H]2c3ccccc3Oc3[nH]c(=O)n(CCC)c(=O)c32)c1=O  26.4%
22. COc1cc2c(cc1-c1c(C)noc1C)ncc1nc(C3CCCCC3)n([C@H](C)COC(F)F)c12  18.3%
23. CN(C)c1ccc(N=Nc2ccccn2)c(O)c1  17.3%
24. Nc1n[nH]c2ccc([C@@H]3Nc4cc5c(cc4[C@H]4C6CCC(C6)[C@@H]34)C(=O)NC5)cc12 (stereo not given in full)  17.2%
25. CN(C)[C@@H]1C(=O)C(C(=O)NCc2nc3[nH]cnc(=S)c3[nH]2)=C(O)[C@@]2(O)C(=O)C3=C(O)c4c(O)cccc4[C@@](C)(O)[C@H]3C[C@@H]12  16.6%
26. C=CC(=O)Nc1cccc(-c2nc(SC)nc(NCCc3ccc(OC)c(OC)c3)c2C#N)c1  16.5%
27. Clc1ccc2c(NCCCCNc3nc(N4CCCCC4)nc4ccccc34)ccnc2c1  15.8%
28. Cc1cn2c(/C=C3/C(=O)Nc4c3ccc3ccccc43)c(C(F)(F)F)nc2s1  15.4%
29. Clc1ccc2c(NCCNc3nc(N4CCCCC4)nc4ccccc34)ccnc2c1  14.5%
30. Oc1ccccc1-c1nnc(CNc2ccc(Cl)cc2)o1  14.2%
31. Cc1[nH]c(-c2cc(N)ccc2Cl)c2c1C(=O)CCCC2  12.8%

For `CN1CCN(CCCOc2cccc3nc(Nc4ccc(Cl)c(F)c4)ccc23)CC1`, the growth was -43.1% (active).
In the case of `O=C(COc1cccc(/C=C2\COc3ccc(Cl)cc3C2=O)c1)c1ccc(Cl)cc1`, the growth was 0.286% (active).
In the case of `Cc1cc(N2CCCCCC2)nc(NC2CCCC(Nc3ccnc4cc(Cl)ccc34)C2)n1` (stereo not given), the growth was -56.8% (active).
For `CSc1ccc(SC2c3ccc(C)cc3Oc3nc(N)c(C#N)c(N)c32)cc1` (stereo not given), the growth was -52.2% (active).
With `O=C1CC[C@H](c2ccc(O)c3c2C(=O)[C@@H]2O[C@@H]2C3=O)c2cccc(O)c21` the growth was -31.5% (active).
For `NC(=NCCCOc1ccc(Cl)cc1)Nc1ccc(C(F)(F)F)cc1`, the growth was 9.17% (active).
In the case of `O=C(Cc1ccc(/C=C/C(=O)c2ncc[nH]2)cc1)Nc1ccccc1`, the growth was 9.95% (active).
With `Cn1ccnc1C(=O)/C=C/c1ccccc1` the growth was 2.27% (active).
With `O=C(COc1cccc(/C=C2\CSc3ccccc3C2=O)c1)Nc1nccs1` the growth was -0.12% (active).
